# Assay results from PubChem BioAssay AID623868 (Vanderbilt High Throughput Screening Facility, 2012).
# About 760 (36%) of roughly 2,100 compounds were called active. These entries were drawn from the full list. Values without a mark were called inactive.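 The calls were made as follows: active = thallium-flux fluorescence traces judged by eye to show enhanced or reduced glutamate response, manual score 1 or -1, so both directions (some results past the limit were not filed as active); inactive = the rest, including fluorescent or raised-baseline compounds.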
# Experiment: thallium influx changes without GIRK channels – cell-based, HEK-293 rmGlu8, no GIRK, thallium flux, counter-screen for GIRK activator project, confirmation (AID 623868);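 also: extra codes mark interference with 3 for fluorescent and 4 for baseline rise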
# Details: thallium flux fluorescence, at 10 µM, actives lie on both sides, codes: 1 enhancer, -1 blocker, 0 none, thallium stimulus containing EC20 glutamate
row,SMILES,manual score
1,S=c1[nH]nc(-c2ccc(Br)o2)n1Cc1ccccc1,1 (active)
2,CN(C(=O)c1cccnc1)c1nnc(-c2cnccn2)s1,0
3,COc1ccc(OC)c(C2C(C(=O)c3cccs3)=C(O)C(=O)N2c2cc(C)on2)c1 (configuration not stated),-1 (active)
4,COCc1nnc(NC(=O)C(C)C)s1,0
5,CCOC(=O)c1c(NS(=O)(=O)c2ccc(Br)cc2)sc2c1CCC2,1 (active)
6,Cc1ccc(NC(=O)COn2nnc3ccc(S(=O)(=O)N(C)C)cc32)cc1F,0
7,CCC1Oc2ccc(C)cc2N(CC(=O)N(Cc2ccc(C)o2)C2CCCC2)C1=O (configuration not stated),0
8,O=C(COc1ccc(Cl)cc1Cl)NC(=S)N1CCCc2ccccc21,1 (active)
9,COc1cc(C(=S)N2CCCC2)cc(OC)c1OS(=O)(=O)c1ccc(NC(C)=O)cc1,-1 (active)
10,Cc1c(C2Nc3ccccc3NC3=C2C(=O)CC(C)(C)C3)cnn1C (configuration not stated),0
11,C/C(N)=C(/C#N)C(=O)CSc1nc2cc(Cl)ccc2c(=O)n1-c1ccc(C)cc1,1 (active)
12,Cc1cc(Cl)ccc1OCC(=O)Nc1ccccc1N1CCOCC1,0
13,N/C(=N\OC(=O)Cc1ccccc1)c1ccc(Br)cc1,0
14,COc1ccccc1NC(=O)COc1ccc(Br)cc1CO,0
15,CC/C(=N\NC(=S)Nc1cc(C)ccc1C)c1ccc(OC(F)F)cc1,0
16,Cc1cccc(C(=O)NC(=S)NNC(=O)c2ccccc2Cl)c1,1 (active)
17,O=C(NCc1ccc2c(c1)OCO2)C1CCN(Cc2cnn(-c3ccccc3)c2-n2cccc2)CC1,0
18,COC(=O)c1ccc(Cl)c(NC(=O)CN2CCN(C)CC2)c1,0
19,CCOC(=O)c1cnn2c1[nH]c(=O)c1ccccc12,1 (active)
20,CCCOc1ccc(C(=O)NNC(=S)NC(=O)CC)cc1,1 (active)
21,Cc1cc(C)c2nc(NC(=O)c3cc(C)on3)sc2c1,1 (active)
22,O=C1c2ccsc2SCCN1Cc1c(Cl)cccc1Cl,0

row,SMILES,manual score
1,N#CCCN(Cc1ccccc1)C(=S)NC(=O)c1ccccc1,1 (active)
2,Cc1cccc(NC(=S)NC(=O)c2ccco2)n1,1 (active)
3,O=C(Nc1ccc(O)c(-c2nc3ccccc3s2)c1)C1=COCCO1,0
4,COc1cccc2[nH]c3c(N4CCCC(C)C4)ncnc3c12 (configuration not stated),0
5,CC(C)c1ccccc1NC(=O)COC(=O)/C=C/c1cccc([N+](=O)[O-])c1,0
6,COc1cccc(NC(=O)CSc2nc(N)cc(N)n2)c1,0
7,CCOC(=O)Cc1csc(NC(=S)NC(=O)c2ccccc2)n1,1 (active)
8,CC1CN(C2CC(C)(C)NC(C)(C)C2)CCC1=O (configuration not stated),0
9,CCOC(=O)C1=NN(C(=O)c2ccccc2)C(O)(c2ccc(C)cc2)C1 (configuration not stated),1 (active)
10,O=C(NC(=S)Nc1nc2c(s1)CCCC2)c1ccc(C(=O)c2ccccc2)cc1,0
11,Cc1c(C(=O)O)c(=S)sn1CCOc1ccccc1,-1 (active)
12,CCOc1ccccc1NC(=O)Nc1cccc(C(C)=O)c1,0
13,CC1=NN(C(N)=S)C(=O)C1N=Nc1ccc(C)cc1C (configuration not stated),1 (active)
14,Cc1ccc(NC(=S)Nc2ccc(Cl)c(Cl)c2)c(OC(F)F)c1,0
15,CC(=O)C1=C(C)NC(SCC(=O)c2ccc(Cl)cc2Cl)=C(C#N)C1c1ccco1 (configuration not stated),-1 (active)
16,Cn1cc(CCC(=O)NCc2ccc3c(c2)OCO3)c2ccccc21,0
17,S=C(NN=C(C1CC1)C1CC1)Nc1ccccc1,0
18,CC(C)CC(=O)CN1C(=O)C2(OCCO2)c2ccccc21,0
19,CCSc1nnc(NC(=O)C(Cc2ccccc2)n2cccc2)s1 (configuration not stated),0
20,CN(C)S(=O)(=O)c1cccc(NC(=S)Nc2cc(Cl)cc(Cl)c2)c1,0
21,CCOC(=O)c1c(C)oc2ccc(O)c(CN3CCCCC3)c12,0
22,O=C(NCCSc1c[nH]c2ccccc12)c1ccco1,0

row,SMILES,manual score
1,CCCC(=O)Nc1ccccc1N1CCN(C(=O)c2ccccc2)CC1,-1 (active)
2,O=S(=O)(c1ccc(-c2nnc(SCc3nnc(-c4ccccc4)o3)o2)cc1)N1CCCC1,0
3,CN=C1c2c(-c3ccccc3)c3cc(OC)ccc3n2CCN1C,0
4,Cc1nc(SC2CCOC2=O)c2c(C)c(C)sc2n1 (configuration not stated),1 (active)
5,O=C(NC(=S)N1CCN(c2ccc([N+](=O)[O-])cc2)CC1)c1ccc(F)cc1,1 (active)
6,Cc1ccccc1NC1=NC(=S)N(c2ccccc2)C12CCOC(C)(C)C2 (configuration not stated),1 (active)
7,Cc1cccc(C(=O)NC(=S)NNC(=O)c2ccc(Cl)cc2)c1,1 (active)
8,CC1CCN(c2ccccc2NC(=S)NC(=O)c2ccco2)CC1,1 (active)
9,O=C1/C(=C/c2ccc(N3CCCC3)cc2)NC(=S)N1C1CC1,3
10,Cc1ccc(C(=O)NNc2nc3ccccc3nc2C(F)(F)F)cc1,1 (active)
11,O=C(/C=C/c1ccccc1)NC(NC(=S)Nc1cc(Cl)ccc1Cl)C(Cl)(Cl)Cl (configuration not stated),0
12,Clc1ccc(/C=N/Nc2nc(Cl)nc3ccccc23)cc1,0
13,FC(F)(F)Oc1ccc(NC(=S)NCc2ccccc2)cc1,0
14,CC1CCN(c2ccc(NC(=S)NC(=O)c3ccco3)cc2)CC1,1 (active)
15,COc1cc(C)nc(N(Cc2ccccc2)S(=O)(=O)c2ccccc2)n1,0
16,CSc1ccccc1C(=O)Nc1cccc(C(C)=O)c1,0
17,CCCCCCN1C2=NCCN2c2ccccc21,0
18,Cc1cccc(C(=O)N2CCC(Cc3ccccc3)CC2)c1[N+](=O)[O-],0
19,CN(C1CCCCC1)S(=O)(=O)c1ccc(NC(=S)NC(=O)c2cccs2)cc1,1 (active)
20,COc1ccc(OC)c(NC(=O)C2CC(=O)N(c3ccc(Br)cc3)C2)c1 (configuration not stated),0
21,CSC1=NSC2=NC(=O)/C(=C/c3coc4ccccc4c3=O)C(=N)N12,3
22,CCN(CC)C(=S)SCC(=O)Nc1nc(=O)c2ccccc2s1,1 (active)

row,SMILES,manual score
1,COc1ccc(NC(=O)COC(=O)CC23CC4CC(CC(C4)C2)C3)c([N+](=O)[O-])c1,0
2,Cc1cc(NC(=O)COc2ccc(Cl)cc2Cl)n(-c2ccccc2)n1,0
3,Cc1cccc(NC(=S)NNC(=O)c2csc3c2CCCC3)c1,1 (active)
4,Cc1ccc(C)c(N2CCN(C(=O)CCCOc3cc(=O)n(C)c4ccccc34)CC2)c1,0
5,COc1ccccc1NC(=O)c1cc(C(=O)Nc2ccccc2OC)cc(N2C(=O)CCC2=O)c1,0
6,CCOC(=O)C1CCN(C(=O)NC23CC4CC(CC(C4)C2)C3)CC1,0
7,S=C(NCc1ccc(Cl)cc1Cl)Nc1ccccc1,0
8,O=C(NC(=S)Nc1ccccc1)c1csnn1,1 (active)
9,O=C(O/N=C\c1ccc(N2CCCCC2)c([N+](=O)[O-])c1)c1c(F)cccc1F,0
10,C=C(C)CNC(=S)Nc1cccc2cnccc12,0
11,S=C(Nc1cccc(Cl)c1)Nc1cccc2cnccc12,0
12,Cc1ccc(-n2[nH]c(C)c(C=Nc3cc(C)ccn3)c2=O)cc1,1 (active)
13,CCCc1ccc(OCC(=O)NNC(=S)NC(=O)c2ccco2)cc1,1 (active)
14,CC(Nc1nc(N2CCCCC2)nc2ccccc12)c1ccccc1 (configuration not stated),0
15,O=C(NCCCn1ccnc1)Nc1ccc(Cl)c(Cl)c1,0
16,CCOC(=O)C1=C(C)OC(N)=C(C#N)C1c1cncc(-c2ccc(F)cc2)c1 (configuration not stated),0
17,N#CC1=C(N)SC(N)=C(C#N)C1CCc1ccccc1,0
18,c1ccc(Cc2nnc(-c3ccccc3)o2)cc1,0
19,O=C(NC(=S)Nc1nc2ccccc2s1)c1cccs1,1 (active)
20,COc1cccc(/C=N/n2c(-c3cccs3)n[nH]c2=S)c1,1 (active)
21,CC1CCCC(NC(=S)Nc2ccc(SC(F)F)cc2)C1C (configuration not stated),0
22,COc1ccc(C(=O)Nc2ccc(Oc3ncnc4sc(-c5ccccc5)cc34)cc2)cc1OC,0

row,SMILES,manual score
1,O=C(CSc1nnnn1-c1cccc2c1CCCC2)NC1CCCC1,0
2,Cc1csc(NC(=O)C(Cc2ccccc2)n2cccc2)n1 (configuration not stated),0
3,COC(=O)c1c(NC(=O)CSc2nnc(-c3cccnc3)n2Cc2ccco2)sc(C)c1C,-1 (active)
4,CCCc1ccc(C(=O)N2CCN(c3ccccc3OCC)CC2)cc1,-1 (active)
5,COc1ccc2c(-c3ccccc3)cc(SCC(=O)N(C)C3CCS(=O)(=O)C3)nc2c1 (configuration not stated),1 (active)
6,CCN1c2ccccc2-c2nc3ccccc3n2C1c1ccco1 (configuration not stated),0
7,COc1cc(/C=C2/SC(=S)NC2=O)ccc1OS(=O)(=O)c1ccc(C)cc1,1 (active)
8,N#Cc1c(-c2ccco2)nc(SCc2ccc(F)cc2)[nH]c1=O,-1 (active)
9,CCCCN(CCCC)C(=O)CSc1nnc2n(C)c(=O)c3c4c(sc3n12)CCCC4,-1 (active)
10,O=C(CCCc1nc(-c2ccc(Cl)cc2)no1)Nc1cccnc1,0
11,Cc1ccc(-c2csc3ncnc(N4CCN(C(=O)c5ccccc5)CC4)c23)cc1,0
12,CC(Sc1nnnn1C)C(=O)Nc1ccc(Oc2ccccc2)cc1 (configuration not stated),0.5
13,CC(=O)Nc1ccc(C(=O)CSc2nc3ccc(C)cc3[nH]2)cc1,0
14,COC(=O)c1c(NC(=S)Nc2ccc(F)cc2[N+](=O)[O-])sc2c1CCCCC2,1 (active)
15,Cc1ccccc1Nc1nc2nonc2nc1N1CCOCC1,0
16,O=C(NC(=S)Nc1ccccc1N1CCOCC1)c1cccs1,1 (active)
17,O=C(C1CCCN1S(=O)(=O)c1cccc2cccnc12)N1CCc2ccccc21 (configuration not stated),0
18,O=C(c1cc(-c2ccccc2)on1)N1CCCC1,0
19,Cc1onc(-c2ccccc2)c1C(=O)NC(=S)Nc1sc2c(c1C#N)CCCC2,1 (active)
